This passage reports AC50 results from PubChem BioAssay (EPA / NIEHS).

Activity calls are given as the source filed them. How the source made its calls: active means hit-call score of the fitted dose curve at least 0.9, where 1 is the maximum; inactive means score below 0.9.

The test deals with TTR (gene 7276). As to the kind of experiment: CCTE_GLTED_hTTR_0.125uM: CCTE's human Transthyretin (hTTR) Inhibition Assay, with 0.125uM TTR, Great Lakes Toxicology and Ecology Division (GLTED) Lab (AID 2284431).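 Further: hits lower the fluorescence signal relative to DMSO baseline.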 The method in brief: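 Cell-free displacement of ANSA probe from 0.125uM TTR after 2 h incubation with chemical. Fluorescence read at 380 nm excitation/475 nm emission; loss of signal relative to DMSO indicates T4-site displacement.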
With `CO/N=C(/C(=O)OC)c1ccccc1COc1ccccc1C`, the AC50 (as a rule, the midpoint of the concentration-response curve, whichever way the signal moves) was 3.22 µM (active). Consider `O=c1ssc(Cl)c1Cl`, for which the AC50 is 0.578 µM (active). For `CCC(C)(C)c1ccc(O)cc1`, the AC50 was 14.4 µM (active). Regarding `CCCCc1ccc(O)cc1`, the AC50 was 6.48 µM (active). `O=S(=O)(c1ccc(O)cc1)c1ccc(O)cc1`: the AC50 was 19.9 µM (active). For `CCCCCCCc1ccc(O)cc1`, the AC50 was 0.736 µM (active).
